From PubChem BioAssay AID588855 (National Center for Advancing Translational Sciences (NCATS), 2011)
The campaign covered roughly 410,000 compounds. About 5,000 (1.2%) were called active. Roughly 13% stayed inconclusive and do not appear here. The sample holds actives, similar compounds and a random draw of the others, so the mix is not that of the screen. Calls come from the whole dose curve; as a rule, active = well fitted inhibition curve with a large enough effect; inconclusive = small, poorly fitted or top-dose-only effect; inactive = no such curve, though single readings can be large or run the other way.

Assay: qHTS for Inhibitors of TGF-b; note: nearly all actives have a fitted effect of over 65% in size
Conditions: HepG2 CAGA-GFP TGF-b/SMAD3 reporter, GFP fluorescence, 18 h, TGF-beta stimulated, 500 pg/mL final; series mostly up to 46.1 µM
In short: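 Inhibition of TGF-beta-driven CAGA-GFP reporter expression in HEPG2 cells is measured by cellular GFP fluorescence after 18 h stimulation with 500 pg/mL recombinant TGF-beta in 1% FBS medium at 37 degrees C.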
Potency is the fitted concentration of half-maximal effect.

Potency, inactive:
NC1=NC[C@@H](Cc2ccc(O)cc2)N1CC1CCCCC1
CCCCNC(=O)c1ccc2c(c1)NC(=O)C(C(C)C)N2 (stereo unspecified)
O=C(Cc1cccs1)NCc1cccc(C(F)(F)F)c1
Cc1ccccc1S(=O)(=O)NC(=O)C1(C)CCN1C(=O)Cc1ccc(Cl)cc1Cl (stereo unspecified)
CCCCC(CCCC)c1ccc(C=Nc2ccc(/C=C/c3ccnc4ccccc34)cc2)cc1
Cc1ccc(OCC(=O)OCc2cc(=O)n3nc(C4CC4)sc3n2)cc1C
O=C1CC(c2ccc(F)cc2F)c2cc3c(cc2N1)OCO3 (stereo unspecified)
O=C(Nc1ccccc1Cl)N1CCC(CN2CCCC2)CC1
COc1cn(CC(=O)Nc2cccc(C)c2C)c(CN2CCCCC2)cc1=O
CCOC(=O)CNC(=O)c1cc2c(=O)n3cccc(C)c3nc2s1
CNC(=O)c1csc(-c2ccccc2)n1
Cc1ccc(S(=O)(=O)N(CC(=O)Nc2ccc(Cl)cc2Cl)c2ccccc2C)cc1
O=C(CCS(=O)(=O)c1ccccc1)Nc1nc2c(s1)CCCC2
Cc1c(C)n(Cc2ccc(Cl)cc2)c2ccc(C(=O)N3CCN(c4ccccc4F)CC3)cc12
CC(C)(C)c1ccc(C(CC(=O)O)NS(=O)(=O)Cc2ccccc2)cc1 (stereo unspecified)
CC1=NNC(=O)C1CCC(=O)N/N=C(\C)c1ccc(Cl)cc1 (stereo unspecified)
O=C1O/C(=C\c2ccc(O)cc2)C(O)=C1c1ccc(O)cc1
CCCc1nn2c(=O)cc(COC(=O)c3ccc(NC(=O)C(C)Oc4ccccc4)cc3)nc2s1 (stereo unspecified)
O=S(=O)(Nc1ccccc1Cl)c1cccc2nsnc12
CCn1c2ccccc2c2cc(CC(N)=O)ccc21
Cc1ccc(C(=O)/C=C/Nc2ccc(S(=O)(=O)Nc3onc(C)c3C)cc2)cc1
O=C(O)c1ccc2c(c1)N(Cc1ccc(F)cc1)C(=O)c1ccccc1S2=O (stereo unspecified)
Cc1ccc(-c2nnc3ccc(SCC(N)=O)nn23)cc1
Cc1cccc(N2CCN(C(=O)c3cnc(N4CCCC4)nc3C)CC2)c1C
Cc1ccc(CNC(=O)CSc2c3c(nc4cc(Cl)ccc24)CCCC3)cc1
C#CCOc1ccc(C2CC(=O)Nc3c2c(C)nn3-c2nc(C)cc(C)n2)cc1 (stereo unspecified)
CC(=O)c1ccc(NS(=O)(=O)c2ccc(-c3cc(C)no3)s2)cc1
O=C(CSc1ncnc2scc(-c3ccccc3)c12)NCc1ccc2c(c1)OCO2
Cc1ccc(NC(=O)C(=O)NCC(c2cccnc2)N2CCOCC2)cc1 (stereo unspecified)
COc1ccc(Cn2c(=O)c3oc4ccccc4c3n(CC(=O)Nc3ccc(F)cc3F)c2=O)cc1
CN(C)C(=O)c1nc2ccc(Cl)cn2c1CNCc1cccc(OC(F)(F)F)c1
Cc1nnc(C)n1-c1ccc(C(=O)Nc2cccc(Br)c2)cc1
O=C(NCCN1CCOCC1)c1cc(Sc2cccc(Cl)c2)nc2ccccc12
COc1ccc(CCNC(=O)Cn2c(=O)n(-c3ccccc3)c(=O)c3c(C)c(C)sc32)cc1OC
COc1ccc(CCNC(=O)c2cc(=O)c3c(C)cc(C)cc3o2)cc1OC
COc1ccc(OC)c(-c2csc(-c3c(N)c(C(=O)c4ccccc4)n4ccccc34)n2)c1
CCn1cc(C(=O)NCCc2ccccc2)c(=O)c2cc(S(=O)(=O)N3CCCCCC3)ccc21
O=C(O)c1ccc(Nc2nc(-c3ccccc3)c3cc(Br)ccc3n2)cc1
COc1ccc(CCC(=O)NCc2ccc3c(c2)CCN3C(=O)c2ccc(F)cc2)cc1
Cc1ccc(C)c(Nc2nnc(-c3ccc(C)c(S(=O)(=O)N4CCCCC4)c3)c3ccccc23)c1
Fc1ccc(-c2ccc(NCCN3CCOCC3)nn2)cc1
CC(CNC(=O)c1nnc(Cc2cccc(F)c2)o1)c1ccccc1 (stereo unspecified)
Cn1nnc2c(N3CCN(c4ccccc4)CC3)ncnc21
CN1CCN(c2ccc([N+](=O)[O-])c(Sc3nc4ccccc4[nH]3)c2)CC1
Cc1ccc(Cn2cc(CCC(=O)NCc3ccc(OC(C)C)cc3)c3ccccc32)cc1
CCN([C@H](CO)C(C)C)S(=O)(=O)c1ccccc1Br
COc1ccc(OCCNS(=O)(=O)Cc2ccccc2)cc1
CCc1ccc(-n2nnc(-c3nc(-c4ccccc4)no3)c2C)cc1
Cc1cccc(OCCCC(=O)Nc2sc3c(c2C(N)=O)CCC(C)C3)c1 (stereo unspecified)
Cc1cc(NC(=O)CC(C)C)cc(-c2nc3ncccc3o2)c1O

Potency, active:
Brc1ccc2nc(-c3ccccc3)c(Cc3ccccc3)n2c1 12.6 µM
CC(=NNC(=S)N1CCCCCC1)c1ccccn1 1.26 µM
CC(=O)c1ccc2c(c1)c1ccccc1n2CC(C)C 7.08 µM
C/C(=N\NC(=O)Cc1ccc(Cl)cc1)c1ccccn1 3.98 µM
O=C1/C(=C/c2cccs2)SC(=S)N1C1CCS(=O)(=O)C1 (stereo unspecified) 15.8 µM
CC(C)C[C@H]1CNC(=S)N1C[C@H]1CCCN1C[C@H](Cc1ccc(O)cc1)N1C[C@H](Cc2ccc(O)cc2)N(CC2CCCCC2)C1=S 15.8 µM
COc1ccc2c(c1)c(=Cc1ccc(N(C)C)cc1)c1cc(-c3ccccc3)[n+](C)n12 5.01 µM
OCCCNc1nccc(-c2cc(Nc3cccc(Cl)c3)ncn2)n1 0.447 µM
COc1cncc(-c2cnc3sc(NCCc4ccccn4)nn23)c1 7.94 µM
S=C(Nc1ccc(Br)cc1)NC1CCN(Cc2ccccc2)CC1 10 µM
Cc1ccc(CC2(C)C(=O)Nc3ccc(OC(F)(F)F)cc32)cc1 (stereo unspecified) 15.8 µM
